# Experimental data reported in PubChem BioAssay AID463173 (ICCB-Longwood Screening Facility, Harvard Medical School, 2010).
# Screen size: about 52,000 compounds; about 4,300 (8.3%) were called active. The sample holds actives, similar compounds and a random draw of the others, so the mix is not that of the screen. Unmarked numbers belong to inactive results. Rule as the data show it: active = survival mostly below about 52% (no sharp cut-off); inactive = mostly above about 56%.
# System: DeltatarO mutant
# Experiment: S. aureus survival, RN4220 and DeltatarO strains – OD600, teichoic acid synthesis inhibitors, primary screen (AID 463173)
# Conditions: S. aureus RN4220 wild type/DeltatarO growth, OD600, 18 h, stronger effect = lower value, screened at 18.75 µg/mL (by protocol)
row,Structure (SMILES),survival
1,COc1cc(Cl)c(NC(=O)c2cc(S(=O)(=O)N3CCCCC3)c[nH]2)c(OC)c1,119%
2,CCc1ccc(NC(=O)CC2C(=O)OCCN2CC)cc1 (configuration not stated),5% (active)
3,CN(C1CCCCC1)S(=O)(=O)c1ccc(F)c(C(=O)Nc2ccc(C(F)(F)F)cc2)c1,83%
4,CCN(C(=O)C1CCN(S(=O)(=O)c2c(C)noc2/C=C/c2ccc(C)cc2)CC1)c1cccc(C)c1,84%
5,COc1ccc(-c2cc(C(=O)Nc3c(Cl)cccc3Cl)no2)cc1OC,58%
6,COc1ccc(NC(=O)Cn2c(SCc3ccc(C)cc3)nc3cccnc32)c(OC)c1,82%
7,COC(=O)c1cc(-c2ccc(Cl)cc2)c2c(=O)[nH]c(=O)n(C)c2n1,92%
8,CC1=C(c2ccc(C)c(C)c2)S(=O)(=O)N=C1N1CCC(C(=O)NC(C)Cc2ccco2)CC1 (configuration not stated),83%
9,Cc1ccc(CNC(=O)CSc2n[nH]c(-c3ccc(F)cc3)n2)cc1,122%
10,CSc1ccc(CCNC(=O)c2cc3cc4cc(C)ccc4nc3s2)cc1,144%
11,COc1ccc(C2=NC3(CCCCCC3)N(CC(=O)Nc3cccc(Cl)c3)C2=O)cc1,68%
12,CCOC(=O)c1c(S(=O)(=O)NCC(=O)N2CCN(c3cccc(Cl)c3)CC2)c(C)n(C)c1C,86%
13,CCOC(=O)C1CCCN(C(=O)Cn2ncc3c4ccccc4n(C)c3c2=O)C1 (configuration not stated),121%
14,CCCCNc1ccc(-c2nc(-c3ccccc3)no2)cc1[N+](=O)[O-],72%
15,Cc1ccc(Oc2nc3c(c(=O)n(Cc4ccccc4Cl)c(=O)n3C)n2C)cc1C,61%
16,CCOc1ccc(N2CC(c3nc4ccccc4n3CCCOc3ccccc3)CC2=O)cc1 (configuration not stated),51%
17,CCSc1ncc(Cl)c(C(=O)Nc2nnc(CC)s2)n1,72%
18,O=C(CN1C(=O)COc2ccc(Cl)cc21)Nc1ccc(F)cc1,67%
19,CNC(=O)c1c(-c2ccccc2)oc2ccc(OC)cc12,90%
20,COCCNC(=O)C1CC(=O)N(c2ccc(C)cc2)C1 (configuration not stated),82%
21,CCCOC(=O)CSc1ncnc2sc3c(c12)CCC(C)C3 (configuration not stated),7% (active)
22,CCCCOC(=O)/C(C#N)=C/c1ccc(-c2ccc(Br)cc2)o1,68%
23,CCS(=O)(=O)c1oc(-c2ccc(F)cc2)nc1S(=O)(=O)c1ccccc1,-5% (active)

row,Structure (SMILES),survival
1,COc1ccc2c(CNC3CCC(C)CC3)c(C(=O)O)n(Cc3ccc(F)cc3)c2c1 (configuration not stated),70%
2,COc1ccccc1-c1noc(-c2ccc(N3CCN(C)CC3)c([N+](=O)[O-])c2)n1,113%
3,CCOc1cc(-c2nnc(SCC(=O)NCc3ccc(C)cc3)nc2-c2ccc(OC)c(OCC)c2)ccc1OC,78%
4,Cc1nc(N2C(=O)c3oc4ccccc4c(=O)c3C2c2cccc(OCCC(C)C)c2)sc1C (configuration not stated),59%
5,Cn1nnc2c(N3CCN(c4ccccc4F)CC3)ncnc21,83%
6,CCCc1ccc(OCC(=O)Nc2sc3c(c2C(=O)OC)CCCCC3)cc1,38% (active)
7,O=C(Cn1ccn(-c2ccc(F)cc2)c(=O)c1=O)Nc1ccccc1C(F)(F)F,50%
8,COc1ccc2c(c1)c(=O)c(C(=O)c1ccc(F)cc1)cn2CC(=O)Nc1ccc2c(c1)OCCO2,65%
9,Cc1c(C=Nc2ccc(Cl)cc2)c(O)n(C)c(=O)c1C#N,74%
10,Cc1ccc(N(C(=O)Cn2nnc(-c3ccc(C)o3)n2)C(C(=O)NC2CCCCC2)c2ccc(F)cc2)c(C)c1 (configuration not stated),66%
11,COc1ccc(OC)c(/C=C(/C#N)c2nc(-c3ccc(-c4ccccc4)cc3)cs2)c1,52%
12,O=C(NN=C1CCCCC1)c1n[nH]c2c1CCC2,97%
13,COc1cc(C(=O)OCc2cc(=O)n3nc(C(C)C)sc3n2)cc(OC)c1OC,99%
14,Cc1cccc(C)c1NC(=O)C(C)Sc1n[nH]c(-c2ccncc2)n1 (configuration not stated),76%
15,O=C(COc1ccc(Cl)cc1)Nc1nnc(S(=O)(=O)N2CCCCCC2)s1,55% (active)
16,O=C(Nc1sc2c(c1C(=O)NCc1ccccc1)CCCC2)c1cc(=O)c2cc(Cl)ccc2o1,49%
17,O=c1ccc(-c2ccccc2)nn1Cc1ccc(F)cc1Cl,49%
18,CC(=O)N1CCCc2cc(S(=O)(=O)N3CCCC(C(=O)NCc4ccccc4Cl)C3)ccc21 (configuration not stated),95%
19,Cc1cc(C)cc(OCC(=O)Nc2ccc(-c3nc4ccccc4o3)cc2)c1,51%
20,Cc1ccc(Cc2cn3cc(-c4ccccc4)nc3s2)cc1,66%
21,Cc1cc2c(cc1S(=O)(=O)NCc1ccc(N(C)C)cc1)OCC(=O)N2,80%
22,Oc1ccccc1-c1nc(/C=C/c2ccc(F)cc2)no1,79%
23,Cc1cccc(-c2noc(CSc3nc(-c4ccc(F)cc4)cc(=O)[nH]3)n2)c1,83%

row,Structure (SMILES),survival
1,Cc1ccc(OCC(=O)NCC2(N(C)C)CCCCC2)cc1C,83%
2,Clc1ccc(NCc2nc3ccccc3n2CCOc2ccccc2)cc1,50%
3,Cc1ccccc1-c1nc(CS(=O)CC(=O)N2CCN(c3cc(Cl)ccc3C)CC2)c(C)o1 (configuration not stated),30% (active)
4,CC1CCCN(Cc2c(O)ccc3c(=O)c(-c4ccc(Cl)cc4)c(C(F)(F)F)oc23)C1 (configuration not stated),46% (active)
5,COc1ccc(N2CCN(C(=O)CCn3c(=O)c4cccn4c4cccnc43)CC2)cc1,80%
6,CC(C)c1nc2ccc(C(=O)NCCCN3CCN(c4ccccc4)CC3)cc2o1,120%
7,O=C(NCCn1cc(SCc2ccccc2)c2ccccc21)c1cccs1,54% (active)
8,Cc1cc(=O)n2c(C(=O)Nc3ccc(C)c(Cl)c3)c(C(=O)Nc3ccccc3)sc2n1,56% (active)
9,CCCCCOC(=O)CSc1nc2sc3c(c2c(=O)n1-c1ccccc1)CC(C)(CC)OC3 (configuration not stated),36% (active)
10,CCCSc1nnc(NC(=O)Cc2coc3cc(C)ccc23)s1,85%
11,NC(=O)c1ccc(NC(=O)C2CCN(S(=O)(=O)Cc3ccccc3)CC2)cc1,87%
12,Cc1cc(C)cc(OCCOCCn2c(-c3ccc(Cl)cc3)nc3ccccc3c2=O)c1,43% (active)
13,COC(=O)c1ccc(CN(Cc2ccc(OC)c(OC)c2)S(=O)(=O)c2cc(C(=O)Nc3cccc(C)c3)ccc2F)cc1,86%
14,COC(=O)c1c(NC(=O)COc2ccc(C)cc2Br)sc2c1CCCC2,61%
15,O=C1C2C3C=CC(C3)C2C(=O)N1CCN1C(=O)C2C3C=CC(C3)C2C1=O (configuration not stated),101%
16,CCC(C)NC(=O)c1ccccc1NC(=O)CN1C(=O)c2cccc3cccc1c23 (configuration not stated),50%
17,COCCCNC(=O)CSc1nc2nc(C)c(Cc3ccccc3Cl)c(C)n2n1,61%
18,O=C(NCCc1ccc(Cl)cc1)C(=O)NCC(c1ccco1)S(=O)(=O)c1cccs1 (configuration not stated),20% (active)
19,Cc1cccc(-n2cc(-c3ccccc3)c3c(NC4CCCC4)ncnc32)c1,98%
20,COc1ccc(NC(=O)Nc2cn(CC(C)C)c(=O)c3ccccc23)c(OC)c1,91%
21,COc1ccc(NC(=O)Cn2c(=O)n(C(C)C)c(=O)c3oc4ccccc4c32)cc1Cl,42% (active)
22,CCS(=O)(=O)c1ccccc1C(=O)N(Cc1cccnc1)c1nc2cc(C)c(C)cc2s1,112%
23,COc1cccc(-c2cc(C(=O)Nc3cc(C)nn3-c3ccccc3)no2)c1,74%

row,Structure (SMILES),survival
1,O=C(Cc1cccs1)Nc1ccccc1,70%
2,COc1cccc(C2=CC(c3ccc(OC)c(OC)c3OC)n3ncnc3N2)c1 (configuration not stated),91%
3,CCCCC1CCC(C(=O)N2CC(=O)Nc3ccc(Br)cc3C2c2ccc(F)cc2)CC1 (configuration not stated),55%
4,Cc1ccc(NC(=O)C2CCCN(c3ncnc4onc(C)c34)C2)c(Cl)c1 (configuration not stated),74%
5,Cc1cc(NC(=O)c2cc(-c3ccc(Cl)cc3)on2)nn1Cc1ccc(Cl)cc1,140%
6,O=C(c1ccc(F)cc1)n1nc(-c2ccccc2)nc1NCc1ccco1,18% (active)
7,O=C(Nc1ccc(C(F)(F)F)cc1)C(Cc1ccccc1)n1cccc1 (configuration not stated),-4% (active)
8,CCOc1ccc(CCNC(=O)c2cccc(-n3c(C)nc4cccnc43)c2C)cc1,79%
9,COc1ccc(CCC(=O)NCCc2csc(-c3ccc(C(F)(F)F)cc3)n2)cc1,73%
10,CCOc1ccc(OCC)c(NS(=O)(=O)c2c(C(=O)N3CCC(C)CC3)c(C)n(C)c2C)c1,8% (active)
11,CC(NC(=O)c1nn(C)c2c1CSc1ccccc1-2)c1ccccc1 (configuration not stated),76%
12,Fc1ccc(C(NCCc2ccc(Cl)cc2)c2nnc(-c3ccccc3Cl)o2)cc1 (configuration not stated),26% (active)
13,CC(C)(C)c1ccc(C(=O)N2CCCC(c3nc4c(nnn4Cc4cccc(F)c4)c(=O)[nH]3)C2)cc1 (configuration not stated),7% (active)
14,CC1CCCC(C)N1C(=O)CN1CCC(N2CCCCC2)CC1 (configuration not stated),94%
15,COc1cccc2sc(N3CCN(C(=O)CS(=O)(=O)c4ccc(Cl)cc4)CC3)nc12,-4% (active)
16,CC(=O)N1CCCC1c1nc2ccccc2n1Cc1cc(C)ccc1C (configuration not stated),106%
17,Cc1ccc(-c2noc(CCCC(=O)NCc3ccco3)n2)cc1,53%
18,CCCCOc1ccc(-c2cc3c(=O)n(CC(=O)Nc4ccc(Cl)cc4Cl)ccn3n2)cc1,133%
19,COc1ccccc1N1CCN(S(=O)(=O)c2ccc(-c3coc(C)n3)cc2)CC1,71%
20,CCn1c2c(c(=O)n3ncc(C(=O)N4CCN(c5ccc(C(C)=O)cc5)CC4)c13)CN(Cc1ccc(OC)cc1)CC2,126%
21,COc1ccccc1NC(=O)c1c(NC(=O)COc2ccccc2)sc2c1CCCCC2,85%
22,C=Cc1ccc(Cn2c(C(=O)O)c(CNCCc3ccccc3)c3ccc(C)cc32)cc1,92%
23,Cc1ccc(-n2ncc3c(NCCc4ccccc4)ncnc32)cc1,87%
